The values that follow come from the antibiotic and cytotoxicity screens of Wong et al. (2023).

Hit rate of the full screen: of about 39,000 compounds, about 3,300 (8.5%) were called active. Many of the other results were omitted from the sample, so actives are more common in it than they were.

The experiment deals with HepG2. Put plainly: cytotoxicity call (relative viability < 0.9). The settings on record: 10 µM.
For the molecule `N=C(N)NCCC[C@@H]1NC(=O)[C@@H](N)CSSC[C@@H](C(=O)O)NC(=O)[C@H](CC(=O)O)NC(=O)[C@@H]2CCCN2C(=O)CNC(=O)[C@H](CCCCN)NC(=O)[C@H](CC(=O)O)NC(=O)CNC1=O`, the cytotoxicity call was “inactive”.

Consider `CC(C)(C)[S@@+]([O-])N1Cc2cc(C(=O)NCc3ccc4c(c3)OCO4)nc(-c3ccc(-c4ccccc4)cc3)c2[C@H]1CCO`, for which the cytotoxicity call is “inactive”.

On to `C[C@H](CO)N1C[C@H](C)[C@H](CN(C)S(=O)(=O)c2ccc(F)cc2)OCCCC[C@H](C)Oc2ccc(NC(=O)Nc3ccc(C(F)(F)F)cc3)cc2C1=O`, for which the cytotoxicity call was “inactive”.

For `C[C@@H]1CCCCO[C@H](CN(C)C(=O)C2CCCCC2)[C@@H](C)CN([C@@H](C)CO)C(=O)c2cc(NC(=O)Nc3ccc(F)cc3)ccc2O1`, the cytotoxicity call was “active”.

With `CS(=O)(=O)NCc1nnnn1-c1ccc(F)c(F)c1`, the cytotoxicity call is “inactive”.

With `C[C@H](CO)N1C[C@H](C)[C@@H](CN(C)C(=O)c2cnccn2)Oc2cc(C#CCC3CCCC3)ccc2S1(=O)=O`, the cytotoxicity call was “active”.

Regarding `CC(C)NC(=O)Nc1ccc2c(c1)C(=O)N([C@H](C)CO)C[C@@H](C)[C@H](CN(C)S(=O)(=O)c1cn(C)cn1)O2`, the cytotoxicity call is “inactive”.

As to `COCC(=O)Nc1ccc2c(c1)C(=O)N(C)C[C@H](OC)[C@H](C)CN(Cc1cccc(F)c1)[C@@H](C)CO2`, the cytotoxicity call is “inactive”.

On to `C[C@H](CO)N1C[C@H](C)[C@@H](CN(C)Cc2ccc(Oc3ccccc3)cc2)Oc2cc(Br)ccc2S1(=O)=O`, for which the cytotoxicity call was “inactive”.

With `CC(C)NC(=O)N(C)C[C@H]1Oc2c(NS(=O)(=O)c3ccc(F)cc3)cccc2C(=O)N([C@H](C)CO)C[C@H]1C`, the cytotoxicity call was “inactive”.

Regarding `C[C@@H]1CCCCO[C@@H](CN(C)CC2CC2)[C@H](C)CN([C@@H](C)CO)C(=O)c2cc(NC(=O)CCC(F)(F)F)ccc2O1`, the cytotoxicity call is “inactive”.

With `C=CCOC(=O)N(C)C[C@@H]1OCCCC[C@H](C)Oc2ccc(NC(=O)Nc3ccccc3)cc2C(=O)N([C@H](C)COC(=O)c2ccccc2)C[C@H]1C`, the cytotoxicity call was “inactive”.

For the molecule `C[C@@H]1CN([C@H](C)CO)C(=O)c2cc(NC(=O)CCCN(C)C)ccc2O[C@@H]1CN(C)Cc1ccc(Oc2ccccc2)cc1`, the cytotoxicity call was “active”.

`NC(=S)c1ccc(-n2cncn2)nc1`: the cytotoxicity call is “inactive”.

In the case of `COc1cc(C[C@H]2CO[C@H](c3ccc(O)c(OC)c3)[C@@H]2CO[C@H]2O[C@@H](CO)[C@@H](O)[C@@H](O)[C@@H]2O)ccc1O`, the cytotoxicity call was “active”.

For the molecule `C[C@H](CO)N1C[C@H](C)[C@H](CN(C)S(=O)(=O)c2cccs2)Oc2ccc(NC(=O)Cn3cnnn3)cc2CC1=O`, the cytotoxicity call is “inactive”.

As for `COc1cccc(-c2cccc(-c3nc(C(=O)NCC(F)(F)F)cc4c3[C@@H](CCO)N([S@](=O)C(C)(C)C)C4)c2)c1`, the cytotoxicity call is “inactive”.

For the molecule `C=CCOC(=O)[C@@H]1[C@H]2C(=O)O[C@H](c3ccccc3)[C@H](c3ccccc3)N2[C@H](c2ccc(OCCOC(=O)[C@H]3C[C@H]4C(=O)N[C@@H](CC(C)C)C(=O)N4[C@H]3c3ccc(O)cc3)cc2)[C@@]12C(=O)Nc1ccc(I)cc12`, the cytotoxicity call was “inactive”.

`C[C@@H]1CCCCO[C@@H](CN(C)Cc2ccc3c(c2)OCO3)[C@@H](C)CN([C@@H](C)CO)C(=O)c2cc(NC(=O)c3ccccc3)ccc2O1`: the cytotoxicity call was “inactive”.

Consider `C[C@@H]1CN([C@@H](C)CO)C(=O)c2cc(NS(C)(=O)=O)ccc2O[C@@H](C)CCCCO[C@H]1CN(C)CC1CC1`, for which the cytotoxicity call was “inactive”.

With `C[C@@H]1CN([C@H](C)CO)S(=O)(=O)c2ccc(C#Cc3ccncc3)cc2O[C@@H]1CN(C)C(=O)c1ccncc1`, the cytotoxicity call is “active”.

Regarding `COc1cc2c(cc1OC)Cc1cc(OC)c(OC)cc1Cc1cc(OC)c(OC)cc1C2`, the cytotoxicity call was “inactive”.

In the case of `CC(C)NC(=O)N(C)C[C@H]1Oc2c(NC(=O)NC3CCCCC3)cccc2C(=O)N([C@H](C)CO)C[C@H]1C`, the cytotoxicity call is “inactive”.

`COc1cccc(C(=O)Nc2ccc3c(c2)C(=O)N(C)[C@H]2CC[C@@H](CC(=O)NCCCN4CCOCC4)O[C@@H]2CO3)c1`: the cytotoxicity call is “inactive”.

As to `COc1ccc(S(=O)(=O)Nc2ccc3c(c2)C(=O)N([C@H](C)CO)C[C@H](C)[C@@H](CN(C)S(=O)(=O)c2ccc(Cl)cc2)OCCCC[C@H](C)O3)cc1`, the cytotoxicity call is “inactive”.

In the case of `C[C@H]1CCCCO[C@@H](CN(C)Cc2ccccc2)[C@@H](C)CN([C@@H](C)CO)C(=O)c2cc(NS(=O)(=O)c3cccs3)ccc2O1`, the cytotoxicity call is “active”.

On to `CC(C)N1C[C@H](C)[C@@H](CN(C)Cc2ccc(Oc3ccccc3)cc2)Oc2c(NC(=O)C3CCNCC3)cccc2C1=O`, for which the cytotoxicity call is “active”.

Regarding `C[C@@H]1CN([C@H](C)CO)C(=O)c2cc(NC(=O)Cn3cnnn3)ccc2O[C@@H]1CN(C)C(=O)Nc1ccc(F)cc1`, the cytotoxicity call was “inactive”.

For `C[C@H]1CCCCO[C@@H](CN(C)S(=O)(=O)c2cccs2)[C@@H](C)CN([C@@H](C)CO)C(=O)c2cc(NS(=O)(=O)c3ccc(Cl)cc3)ccc2O1`, the cytotoxicity call was “inactive”.

In the case of `Cc1noc(C)c1NC(=O)Nc1ccc2c(c1)C(=O)N([C@@H](C)CO)C[C@@H](C)[C@H](CN(C)C(=O)Nc1ccc(F)cc1)OCCCC[C@H](C)O2`, the cytotoxicity call was “inactive”.

For the molecule `c1ccc2c(c1)Cc1cccnc1-2`, the cytotoxicity call was “inactive”.

`C[C@@H]1CN([C@@H](C)CO)C(=O)c2cc(NS(=O)(=O)c3ccc(F)cc3)ccc2O[C@H]1CN(C)Cc1ccc(-c2ccccc2)cc1`: the cytotoxicity call was “inactive”.

Turning to `COc1ccc([C@@H]([C@H](Cc2ccccc2)OC(C)=O)N2C[C@H](CC(=O)N(C)C)[C@@H]3[C@H]([C@@H]2Cc2ccccc2)N(C)O[C@H]3c2ccccc2)cc1`, the cytotoxicity call was “inactive”.

As to `O=C(NCc1cccc(F)c1)[C@@H]1[C@@H](CO)[C@@H]2Cn3c(cccc3=O)[C@H]1N2C(=O)c1cnccn1`, the cytotoxicity call was “inactive”.

On to `C[C@@H]1CN([C@@H](C)CO)C(=O)c2cccc(NC(=O)c3ccncc3)c2O[C@@H]1CN(C)S(=O)(=O)c1ccccc1`, for which the cytotoxicity call is “active”.

As to `C[C@@H]1CN([C@@H](C)CO)S(=O)(=O)c2ccc(C#Cc3ccccc3F)cc2O[C@H]1CN(C)C(=O)Cc1cccnc1`, the cytotoxicity call is “inactive”.

For `COc1ccc(S(=O)(=O)N(C)C[C@@H]2Oc3ccc(NS(=O)(=O)c4ccc(C)cc4)cc3C(=O)N([C@H](C)CO)C[C@H]2C)cc1`, the cytotoxicity call is “inactive”.

On to `C[C@H]1CN([C@@H](C)CO)C(=O)c2cc(NC(=O)Nc3ccc(C(F)(F)F)cc3)ccc2O[C@H]1CN(C)C(=O)Nc1cccc2ccccc12`, for which the cytotoxicity call was “inactive”.

In the case of `C[C@@H]1CN([C@@H](C)CO)C(=O)c2cc(NS(=O)(=O)c3cccs3)ccc2O[C@@H](C)CCCCO[C@H]1CN(C)C(=O)Nc1ccc(F)cc1`, the cytotoxicity call was “inactive”.

On to `CCOC(=O)Cn1cc(F)c(=O)[nH]c1=O`, for which the cytotoxicity call was “inactive”.

For the molecule `O=C(O)CCC(=O)Nc1ccccn1`, the cytotoxicity call was “inactive”.

Regarding `C[C@@H]1CN([C@@H](C)CO)C(=O)c2cc(NC(=O)Nc3ccc(C(F)(F)F)cc3)ccc2O[C@@H]1CN(C)Cc1ccc(C(=O)O)cc1`, the cytotoxicity call was “inactive”.

With `Cc1ccc(S(=O)(=O)N(C)C[C@@H]2Oc3ccc(NS(=O)(=O)c4ccc(F)cc4)cc3C(=O)N([C@@H](C)CO)C[C@H]2C)cc1`, the cytotoxicity call is “inactive”.

Regarding `COCC(=O)N1C[C@H](C)[C@H](OC)CN(C)C(=O)c2ccc(NC(=O)c3ccc(OC)cc3)cc2OC[C@H]1C`, the cytotoxicity call was “inactive”.

Turning to `C[C@@H]1CN([C@H](C)CO)C(=O)c2cc(NS(=O)(=O)c3ccc(Cl)cc3)ccc2O[C@@H](C)CCCCO[C@@H]1CN(C)Cc1ccncc1`, the cytotoxicity call is “inactive”.

Turning to `C[C@@H]1CN([C@@H](C)CO)C(=O)c2cccc(NC(=O)Nc3ccc(F)cc3)c2O[C@@H]1CN(C)S(C)(=O)=O`, the cytotoxicity call is “inactive”.

Consider `C=CCN1C(=O)[C@]2(O[C@H](CCn3cc(CCO)nn3)[C@@H]([Si](C)(C)c3ccc(OC)cc3)[C@@H]2C)c2cc(N3CCC3=O)ccc21`, for which the cytotoxicity call is “inactive”.

For the molecule `O=C(C[C@@H]1CC[C@H]2[C@@H](COC[C@@H](O)CN2Cc2ccccc2F)O1)N[C@H]1CCN(Cc2ccccc2)C1`, the cytotoxicity call was “inactive”.

For the molecule `C[C@@H]1CCCCO[C@@H](CN(C)C(=O)NC2CCCCC2)[C@@H](C)CN([C@@H](C)CO)C(=O)c2cc(NC(=O)Nc3ccc4c(c3)OCO4)ccc2O1`, the cytotoxicity call was “inactive”.

With `O=C(C[C@H]1C[C@@H]2c3cc(NC(=O)Nc4ccc(C(F)(F)F)cc4)ccc3O[C@@H]2[C@H](CO)O1)NCc1cc(F)ccc1F`, the cytotoxicity call is “inactive”.

Regarding `CC(C)(C)OC(=O)CC[C@]12N=C(c3ccc(OCCCO)cc3)O[C@H]1c1ccccc1N(Cc1ccccc1)C2=O`, the cytotoxicity call is “inactive”.

For `COCCCNC(=O)[C@@]1(Cc2ccccc2I)c2ccccc2C(=O)N(C2CCCCC2)[C@H]1c1ccc(CO)cc1`, the cytotoxicity call is “active”.

On to `O=C(Nc1ccn([C@H]2O[C@H](CO)[C@@H](O)[C@@H]2O)c(=O)n1)c1ccccc1`, for which the cytotoxicity call is “inactive”.

In the case of `CCN(CC)CCc1nc(-c2ccccc2)no1.O=C(O)CC(O)(CC(=O)O)C(=O)O`, the cytotoxicity call is “active”.

Turning to `CC(C)N1C[C@H](C)[C@@H](CN(C)Cc2ccc(Oc3ccccc3)cc2)Oc2c(NC(=O)c3cccnc3)cccc2C1=O`, the cytotoxicity call was “inactive”.

For the molecule `C[C@@H]1CCCCO[C@H](CN(C)C(=O)Cc2ccccc2)[C@@H](C)CN([C@H](C)CO)C(=O)c2cc(NC(=O)Nc3ccc4c(c3)OCO4)ccc2O1`, the cytotoxicity call is “inactive”.

Regarding `C[C@H](CO)N1C[C@H](C)[C@@H](CN(C)C(=O)Nc2cccc3ccccc23)OCCCC[C@H](C)Oc2ccc(NC(=O)Cc3ccccc3)cc2C1=O`, the cytotoxicity call was “inactive”.

Take `C[C@@H]1CN([C@H](C)CO)C(=O)c2cc(C#Cc3ccncc3)cnc2O[C@@H]1CN(C)C(=O)c1ccccc1F`: the cytotoxicity call is “inactive”.

As to `Cn1ccc(C(=O)N2CC[C@@H]3OCCN(S(C)(=O)=O)[C@@H]3C2)n1`, the cytotoxicity call was “inactive”.

For `CN(C)c1ccc(O)c2c1C[C@H]1C[C@H]3[C@H](N(C)C)C(=O)C(C(N)=O)=C(O)[C@@]3(O)C(=O)[C@H]1C2=O`, the cytotoxicity call was “inactive”.

For the molecule `COc1ccc([Si](C)(C)[C@H]2[C@H](CC(=O)N(CCO)Cc3ccccc3)O[C@@]3(C(=O)N(Cc4cccc(N5CCC5=O)c4)c4ccccc43)[C@@H]2C)cc1`, the cytotoxicity call was “inactive”.

Regarding `O=C(c1ccccc1Cl)n1c2ccccc2c2ccccc21`, the cytotoxicity call is “active”.

Regarding `CCS(=O)(=O)Nc1ccc2c(c1)C(=O)N(C)[C@H]1CC[C@@H](CC(=O)NCc3ccccc3F)O[C@@H]1CO2`, the cytotoxicity call was “inactive”.

`Cc1noc(C)c1S(=O)(=O)Nc1ccc2c(c1)C(=O)N([C@H](C)CO)C[C@H](C)[C@H](CN(C)Cc1ccc(C(F)(F)F)cc1)OCCCC[C@@H](C)O2`: the cytotoxicity call is “inactive”.

As to `COc1ccc(NC(=O)N(C)C[C@@H]2OCCCC[C@H](C)Oc3ccc(NC(=O)c4ccccc4)cc3C(=O)N([C@H](C)CO)C[C@@H]2C)cc1`, the cytotoxicity call was “inactive”.

On to `C[C@@H]1CCCCO[C@@H](CN(C)S(=O)(=O)c2ccc(Cl)cc2)[C@H](C)CN([C@H](C)CO)C(=O)c2cc(NC(=O)Cc3ccccc3)ccc2O1`, for which the cytotoxicity call was “active”.

`COc1cc(NC(C)CCCN)c2ncccc2c1.O=P(O)(O)O.O=P(O)(O)O` (stereo not drawn): the cytotoxicity call is “active”.
